# D3 ag = agonists of human D3 dopamine receptor; P35462; D3R DiscoveRx beta-arrestin cells, luminescence, 90 min; max activation, %; 410,000 compounds, 0.58% hits; in the data active means max activation above about 30%; further: 0% is about no effect
# Target sequence (P35462 whole entry, looked up): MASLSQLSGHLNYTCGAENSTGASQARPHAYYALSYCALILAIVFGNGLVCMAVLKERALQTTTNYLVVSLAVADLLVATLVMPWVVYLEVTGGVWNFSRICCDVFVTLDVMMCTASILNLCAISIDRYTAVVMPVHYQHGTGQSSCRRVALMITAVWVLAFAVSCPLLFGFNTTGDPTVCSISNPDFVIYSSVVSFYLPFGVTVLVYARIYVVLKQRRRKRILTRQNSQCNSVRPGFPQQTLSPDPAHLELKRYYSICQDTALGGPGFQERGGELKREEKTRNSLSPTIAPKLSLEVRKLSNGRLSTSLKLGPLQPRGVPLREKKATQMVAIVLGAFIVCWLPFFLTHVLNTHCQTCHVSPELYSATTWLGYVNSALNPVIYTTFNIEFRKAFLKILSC
#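 Agonist mode: compounds and dopamine controls were applied to plated cells for 90 min at 37 degrees C after an overnight attachment at 1500 cells/well. Luminescent read-out followed 30 - 60 minutes at room temperature with DiscoveRx detection reagent.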
# D3 antag = antagonists of human D3 dopamine receptor | D3R cells, DiscoveRx beta-arrestin luminescence, antagonist mode; active compounds read low | max response, negative = inhibition, % | 360,000 compounds, 2.5% hits; in the data active means max response below about -50%; inconclusive means no clear call, values can overlap the other calls; further: on the % scale 0 is the no-effect control and ±100 the full control effect
#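 Cells plated overnight at 1500 cells/well, then exposed to library compounds with dopamine controls for 90 minutes at 37 degrees C. DiscoveRx reagent added for 30–60 minutes at room temperature; luminescence read, quantitative HTS format.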
# uPA generation = inhibitors of cell surface uPA generation. cell surface uPA generation assay, qHTS. 330,000 compounds, 0.31% hits. Potency, µM (top dose mostly 38.3 µM), for inactives: top-dose activity change, negative = inhibition, hits mostly inhibitors; active means well fitted inhibition curve with a large enough effect; inconclusive means small, poorly fitted or top-dose-only effect; inactive means no such curve, though single readings can be large or run the other way; tested in mouse RAW 264.7 cells; further: potency means the concentration at half of the fitted maximal effect; on the % scale 0 is the no-effect control and ±100 the full control effect; nearly all actives have a fitted effect of over 55% in size
# RGS4 inh = blocks human RGS4-accelerated GTP hydrolysis | P49798 | Transcreener GDP fluorescence polarization, RGS4-accelerated GTP hydrolysis | AID 504845 | Potency, µM (doses to about 114 µM), for inactives: at the top dose activity change, negative = inhibition, hits mostly inhibitors | 390,000 compounds, 0.039% hits; active means well fitted inhibition curve with a large enough effect; inconclusive means small, poorly fitted or top-dose-only effect; inactive means no such curve, though single readings can be large or run the other way; further: potency means the concentration at half of the fitted maximal effect; on the % scale 0 is the no-effect control and ±100 the full control effect; nearly all actives have a fitted effect of over 75% in size
#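 MLSMR compounds (23 nl, pin-transferred) preincubated 10 min at room temperature with a 500nM (2x) first reagent, then RGS4 at 900nM (2x) plus Transcreener GDP mix added; fluorescence polarization (620/688 nm) read before and after 90 min at 30 °C.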
# Active calls of the source: *; ? = inconclusive; . = no result given; [ ] = remark or other dose. A selection: hits, their analogues and other compounds. The true share with any hit is near 3.1%.
SMILES,D3 ag,D3 antag,uPA generation,RGS4 inh
COc1cc2c(=O)c(S(=O)(=O)c3ccccc3)cn(CC(=O)Nc3ccccc3C)c2cc1OC,1,.,.,-24%
CCOC(=O)C1CCN(C(=O)c2c(C)oc3c2C(=O)c2ccccc2C3=O)CC1,-1,?,?,1%
N#Cc1c(-c2ccccc2)ccn(Cc2ccccc2Cl)c1=O,-1,-51*,-9%,8%
Cc1ccccc1-n1c(=O)n(Cc2ccc(C(=O)O)cc2)c(=O)c2[nH]cnc21,8,6,2%,-6%
CN(C)c1ccc(N=Nc2ccc(S(N)(=O)=O)cc2)cc1,-10,-7,-4%,-19%
O=C(O)CCN1C(=O)CC(N2C(=O)/C(=C/c3ccc(Cl)cc3)SC2=S)C1=O (configuration not stated),31*,0,8%,-51%
Cc1cc(=O)n(CC(=O)NC(C)c2ccccc2)c2c1c(C)nn2C (configuration not stated),1,.,.,0%
CCOC(=O)C1CCN(C(=O)CN(Cc2ccc(Cl)cc2)S(C)(=O)=O)CC1,-8,-56*,11%,0%
COc1ccc(NCc2nc3ccccc3n2CCOc2ccc(C)cc2)cc1,5,-52*,-16%,22%
Cc1onc(-c2ccccc2)c1C(=O)Nc1nc2c(s1)C(=O)CC(C)(C)C2,-8,-22,-2%,1%[11.4 µM]
Cc1ccc(-c2cc(NC(=O)c3ccccc3Cl)on2)cc1,-14,.,.,25%
COc1cccc(C2C(C(=O)c3cccs3)=C(O)C(=O)N2c2cc(C)on2)c1 (configuration not stated),10,-55*,-2%,-19%
CN1c2ccccc2C(O)=C(C(=S)Nc2ccccc2)S1(=O)=O,-1,-86*,-2%,10%
COc1ccc(C)cc1NC(=O)CC1NCCNC1=O (configuration not stated),-7,.,.,8%
Cc1ccc(-n2ncc3c(N(CC(C)C)CC(C)C)ncnc32)c(C)c1,-1,.,.,8%
CC(C)(C)C1CCC(N2CCN(c3ccccc3)CC2)CC1 (configuration not stated),1,-53*,7%,19%
Cc1ccc(NC(=S)NNC(=S)Nc2cccc(C(F)(F)F)c2)cc1,1,-28,-2%,?
O=C(NCc1ccccc1)c1nc(S(=O)(=O)Cc2ccc(F)cc2)ncc1Cl,-23,.,.,?
CC1CC(C)CN(CCOCCSc2ccc(Cl)cc2)C1 (configuration not stated),-14,-80*,-3%,9%
Cn1cc(CN2CCC(n3nccc3NC(=O)c3ccccc3Cl)CC2)c2ccccc21,-5,-52*,9%,7%
COc1cccc(/C=N/Nc2cc(-n3nc(C)cc3-c3ccccc3)ncn2)c1O,38*,24,-7%,-34%
O=S1(=O)C[C@H](N2CC[C@@H](O)C2)[C@@H](COCc2ccccc2)N1,-4,-29,.,.
CCC(C(=O)NC(=O)NC(C)=O)c1ccccc1 (configuration not stated),-3,.,.,.
CCOc1cccc(OCCOCCN(C)C)c1,-4,-8,7%,30%
CCCC(=O)Nc1sc(C)c(C)c1C#N,3,11,-10%,?
SMILES,D3 ag,D3 antag,uPA generation,RGS4 inh
Cc1ccc(NC(=O)CCSc2nc(-c3ccc4c(c3)OCO4)cc(C(F)(F)F)n2)c(C)c1,56*,.,.,-7%
CCN(C1CCCCC1)S(=O)(=O)c1ccc(S(=O)(=O)N2CCN(CCC#N)CC2)cc1,-3,-53*,5%,1%
CCOc1cc(CN2CCSCC2)ccc1O,-26,?,.,16%
Cc1ccc(NC(=S)NNC(=O)Nc2ccccc2)cc1,-18,-52*,-8%,-45%
C=CCc1ccccc1OCC(O)CN1CCN(c2ccccc2OC)CC1 (configuration not stated),-12,-139*,-2%,4%
CN(CCOc1ccc(Cl)c(Cl)c1)Cc1ccccc1,-24,-93*,19%,11%
N#Cc1ccccc1S(=O)(=O)N1CCN(C(=O)CN2CCCSc3ccccc32)CC1,2,-18,-4%,-10%
COc1ccccc1-c1nnc(NC(=O)C(C)C)s1,-2,-75*,4%,29%
COC(=O)c1sccc1NC(=O)CSc1ccccc1NS(=O)(=O)c1ccc(Cl)cc1,2,-59*,4%,-30%
N#Cc1c(N)nc(SCC(=O)NC2CCCCC2)c(C#N)c1-c1ccc(Cl)cc1,46*,-12,.,17%
CC(=O)c1ccc(NC(=O)COC(=O)c2ccccc2Nc2ccccc2)cc1,-1,-51*,2%,?
O=c1[nH]c2cc3ccccc3cc2nc1-c1nnnn1C1CCCC1,-15,-68*,.,.
CC[C@]12c3[nH]c4ccc(Cl)cc4c3CCN1C(=O)[C@@H](CC(=O)NCCCn1ccnc1)C[C@@H]2C(=O)N1CCN(C(=O)c2ccco2)CC1,49*,6,-12%,-3%
